# Screens from PubChem BioAssay.
# LmPK inh: inhibitors of Leishmania mexicana pyruvate kinase; Q27686; purified LmPK, Kinase-Glo ATP luminescence, 1 h; Potency, µM (top dose mostly 57.5 µM), inactives show top-dose activity change, negative = inhibition, most hits filed as inhibitors; actives 0.37% (n = 290,000); AID 1721; also: % is scaled to controls: 0 for no effect and ±100 for the full control effect
# Target sequence (Q27686 whole entry, looked up): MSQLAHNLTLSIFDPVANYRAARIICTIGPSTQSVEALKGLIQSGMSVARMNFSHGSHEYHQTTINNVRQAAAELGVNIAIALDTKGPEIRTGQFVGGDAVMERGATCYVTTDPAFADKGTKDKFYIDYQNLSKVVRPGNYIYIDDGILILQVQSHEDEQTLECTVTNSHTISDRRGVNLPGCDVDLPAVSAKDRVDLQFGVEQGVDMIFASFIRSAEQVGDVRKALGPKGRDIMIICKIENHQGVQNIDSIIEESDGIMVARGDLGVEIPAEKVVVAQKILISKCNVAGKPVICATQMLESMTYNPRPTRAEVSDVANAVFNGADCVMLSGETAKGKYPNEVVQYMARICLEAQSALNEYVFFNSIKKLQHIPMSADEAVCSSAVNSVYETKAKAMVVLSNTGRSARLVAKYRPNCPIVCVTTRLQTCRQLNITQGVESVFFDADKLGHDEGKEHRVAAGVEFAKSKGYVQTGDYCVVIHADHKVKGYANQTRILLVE
#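 ATP generated from ADP (0.1 mM) and PEP (0.5 mM) by 0.1 nM LmPK over 1 h at room temperature (pH 7.2 imidazole buffer) was detected by coupled luciferase luminescence. Values were normalized to uninhibited and no-enzyme wells.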
# SARS PLpro yeast: inhibitors of SARS-CoV papain-like protease in yeast. AID 485353. actives 0.19% (n = 330,000). Potency, µM (titrated, usually from 32.9 µM), for the others: at the top dose activity, positive = growth rescue, actives largely listed as activators. S. cerevisiae expressing SARS-CoV PLpro, growth rescue; calls by dose curve; also: 0% is about no effect; nearly all actives have a fitted effect of over 55% in size
# Sm TGR inh: inhibitors of Schistosoma mansoni thioredoxin glutathione reductase. purified TGR, DTNB reduction, TNB absorbance 405 nm. Potency, µM (highest dose often 114 µM), for the others: at the highest dose activity change, negative = inhibition, most hits filed as inhibitors. actives 3% (n = 360,000); also: % is scaled to controls: 0 for no effect and ±100 for the full control effect; nearly all actives have a fitted effect of over 60% in size
#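 Kinetic colorimetric format: TGR-catalysed, NADPH-driven DTNB reduction monitored via TNB absorbance. Enzyme dispensed at 20 nM; compound exposure 15 min at room temperature before reaction start.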
# NS1 function inh: blocks influenza NS1 protein function; Potency, µM (series often up to 46.1 µM), for the others: at the top dose activity, positive = more growth; actives 0.4% (n = 270,000); AID 2326; calls by dose curve; also: actives are rising curves; nearly all actives have a fitted effect of over 50% in size
#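 Read-out: OD600 growth recovery of NS1-expressing budding yeast. Cells grown overnight at 30C in -URA glucose medium, washed, resuspended and diluted 1:100 in 2% galactose assay medium, pH 6.0. Same strain lacking NS1 served as positive control.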
# Tb PYK inh: blocks Trypanosoma brucei pyruvate kinase; actives 0.12% (n = 410,000); Potency, µM (doses to about 76.8 µM), for the others: at the top dose activity, negative = inhibition, most hits filed as inhibitors; AID 624173; TbPYK enzyme, Kinase-Glo Plus ATP luminescence, 45 min; also: % is scaled to controls: 0 for no effect and ±100 for the full control effect; nearly all actives have a fitted effect of over 50% in size
#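 Enzyme and substrate buffer are dispensed first and compound is pin-transferred. ADP at 130 uM final then starts the reaction, which runs 45 min at room temperature. Detection reagent is added for 10 min before luminescence is imaged.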
# RE007 growth inh: less growth of the S. pombe RE007 Vpr strain | AID 651644 | Potency, µM (top dose mostly 92.2 µM), without a hit: at the top dose activity change, negative = less growth, most hits filed as inhibitors | actives 0.21% (n = 360,000) | S. pombe RE007 Vpr strain, BacTiter-Glo ATP luminescence, 24 h; active = well fitted falling curve with a large enough effect; inconclusive = small, poorly fitted or top-dose-only effect; inactive = no such curve, though single readings can be large or run the other way; also: % is scaled to controls: 0 for no effect and ±100 for the full control effect; nearly all actives have a fitted effect of over 50% in size
#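 Fission yeast strain RE007, carrying one chromosomally integrated HIV-1 vpr copy, was seeded at OD 0.01 in PMG+AL medium with 23 nL pinned compound. After 24 h at 30 °C and 99% humidity, viability was read by BacTiter-Glo luminescence.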
# * = called active by the depositor; u = inconclusive; x = not tested or not shown; ! = not confirmed by another sample. Hits are enriched below; roughly 3.3% of the tested compounds scored in any of these assays. Unless noted, calls follow the shape of the dose curve; as a rule, active = well fitted curve in the direction sought with a large enough effect; inconclusive = small, poorly fitted or top-dose-only effect, or another doubt; inactive = no such curve, though single readings can be large; an effect the other way counts as inactive or inconclusive. Potency is read from the fitted curve at half-maximal effect.
SMILES,LmPK inh,SARS PLpro yeast,Sm TGR inh,NS1 function inh,Tb PYK inh,RE007 growth inh
CC(C)C1Nc2ccc(S(N)(=O)=O)cc2C2C=CCC21 (stereo unspecified),-9%,3%,13µM*,u,-29%,10%
COc1ccc(S(=O)(=O)Cc2ccc(C(=O)N3CCN(c4ccccn4)CC3)o2)cc1,-3%,4%,0%,-10%,-5%,-8%
Cc1cccc(/C(N)=N/OC(=O)c2ccc(Br)o2)c1,-23%,-61%,2%,-19%,-17%,u
COc1ccc(-c2noc(-c3cccc(OC)c3OC)n2)cc1,x,x,-2%,x,-5%,x
C=CCc1ccc(OCc2ccc(C(=O)Nc3ccc(NC(C)=O)cc3)o2)c(OC)c1,2%,-4%,45µM*!,8%,9%,7%
FC(F)(F)c1ccc(C2[C@H]3CN(Cc4ccc(-c5ccccc5)cc4)[C@H](c4ccccc4)C34CC2(c2cccnc2)C4)cc1 (stereo partly specified),1%,0%,-4%,23%,0%,-17%
Cc1cccn2c(=O)c3cc(C#N)c(=O)n(-c4nnc(SCc5ccccc5F)s4)c3nc12,x,x,4%,x,5%,x
Cc1ccccc1-c1nc(SCC(=O)NCC2CCCO2)c2c(=O)n(C)c(=O)n(C)c2n1 (stereo unspecified),x,x,-20%,x,-4%,x
CCOC(=O)c1[nH]c(=O)[nH]c1CSc1ccccn1,7%,-7%,14µM*,-3%,-6%,-26%
O=C(C1CCCCC1)N1CCC(c2nc3ccccc3[nH]2)CC1,-3%,-7%,22%,-8%,-8%,2%
COc1cccc(N(C(=O)CCl)C(C(=O)NCCc2ccccc2)c2cccs2)c1 (stereo unspecified),-1%,-21%,10µM*,-25%,5%,8%
O=C(/C(=C/O)N=Nc1ccc(Cl)cc1)c1ccncc1,-2%,-26%,3%,-127%,8%,20µM*
NS(=O)(=O)c1ccc(CNC(=O)/C=C/c2ccco2)cc1,0%,1%,1.6µM*,3%,u,14%
NC(=O)C[C@H](N)C(N)=O,x,x,x,-1%,x,x
COc1ccc(NC(=O)c2c(C)oc3ccc(O)c(CN4CCN(Cc5ccccc5)CC4)c23)cc1Cl,x,x,-14%,x,4%,x
N#CC(C#N)=Cc1ccc(C=C(C#N)C#N)cc1,-1%,1%,2.2µM*,-39%,-11%,-19%
O=C(N/N=C\c1c(O)ccc2ccccc12)c1ccc(S(=O)(=O)N2CCCCC2)cc1,2%,4µM*,-1%,25%,4%,-19%
Cc1ccn2c(=O)c(C(=O)NCCc3ccc(S(N)(=O)=O)cc3)c(O)nc2c1,x,x,0%,x,-3%,x
CCCCCCn1cnc2c(c1=O)c1nc3ccccc3nc1n2/N=C/c1ccco1,0%,4%,14µM*,-20%,7%,-4%
Cc1c(NC(=O)c2ccc(NS(=O)(=O)c3cccc([N+](=O)[O-])c3)cc2)c(=O)n(-c2ccccc2)n1C,x,x,x,x,4%,-12%
CCOc1ccc(-c2nnc(SCC(=O)NCc3ccccc3Cl)o2)cc1,x,x,20µM*,x,2%,x
CCSc1nc(-c2ccccc2OC)nc2c1Cc1c(CO)cnc(C)c1O2,x,x,-5%,x,2%,x
Cc1ccc(CNC(=O)C(=O)NCC(c2cccs2)S(=O)(=O)c2cccs2)cc1 (stereo unspecified),x,x,22µM*,x,1%,x
Cc1cccc(-c2nnc(C3CCN(S(=O)(=O)c4cccc(Cl)c4)CC3)o2)c1,x,x,-6%,x,u,x
CCSc1nc(-c2ccccc2F)nc2c1Cc1c(CO)cnc(C)c1O2,x,x,45µM*,x,-4%,x
